# Screens from PubChem BioAssay.
# An excerpt weighted towards active compounds, which were near 3.5% of everything screened.
# MITF primary: blocks human microphthalmia-associated transcription factor. O75030. inhibition, % at 2.6 µM. AID 1259374. AlphaScreen MITF homodimerization, bead proximity signal. hit rate 0.91% among 650,000; in the data active means inhibition above about 50%;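 further: 0% = vehicle wells with protein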
# TEAD-YAP inh: TEAD-YAP interaction inhibition; HEK-TIYL cells, TEAD-Gal4/YAP UAS-luciferase luminescence; inhibition, % at 9.12 µM; hit rate 1.4% among 640,000; AID 1259422; in the data active means inhibition above about 32%;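 further: 0% = median of test compound wells and 100% = reference inhibitor wells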
# FBW7 activator: activators of human E3 ligase FBW7; AlphaScreen FBW7–phospho-cyclin E peptide binding, activator screen; normalized activity (activation), % at 26.1 µM; hit rate 0.13% among 650,000; in the data active means normalized activity above about 1.9%;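 further: purified mutant Fbw7 with reduced substrate affinity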
# Target sequence (Q969H0 whole entry, looked up): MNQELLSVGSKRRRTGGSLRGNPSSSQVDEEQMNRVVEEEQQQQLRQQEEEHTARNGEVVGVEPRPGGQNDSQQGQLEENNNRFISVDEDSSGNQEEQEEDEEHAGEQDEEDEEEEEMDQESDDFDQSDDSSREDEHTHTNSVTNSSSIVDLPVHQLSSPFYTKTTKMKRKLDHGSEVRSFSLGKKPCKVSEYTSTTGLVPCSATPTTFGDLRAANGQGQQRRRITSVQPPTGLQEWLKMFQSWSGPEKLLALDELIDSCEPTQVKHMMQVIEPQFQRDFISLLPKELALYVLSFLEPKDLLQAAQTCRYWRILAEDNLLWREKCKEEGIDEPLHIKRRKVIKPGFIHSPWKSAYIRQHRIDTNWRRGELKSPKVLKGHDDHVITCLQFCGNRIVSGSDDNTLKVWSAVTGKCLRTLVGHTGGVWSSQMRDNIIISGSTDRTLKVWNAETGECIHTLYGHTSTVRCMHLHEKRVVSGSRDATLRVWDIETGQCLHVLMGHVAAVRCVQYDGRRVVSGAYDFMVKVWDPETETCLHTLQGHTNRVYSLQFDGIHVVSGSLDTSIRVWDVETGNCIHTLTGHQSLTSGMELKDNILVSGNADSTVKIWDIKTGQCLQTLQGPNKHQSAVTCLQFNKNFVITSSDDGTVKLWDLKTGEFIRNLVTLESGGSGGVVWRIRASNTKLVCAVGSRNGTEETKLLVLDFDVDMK
# GPR151 ag: human GPR151 activation; PathHunter beta-arrestin GPR151 cells, luminescence; hit rate 1% among 650,000; Q8TDV0; activation, % at 11.2 µM; in the data active means activation above about 4.9%;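 further: 0% = median of compound wells and 100% = cells with positive control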
# The depositor's hits bear a star; x = no result shown.
SMILES,MITF primary,TEAD-YAP inh,FBW7 activator,GPR151 ag
COc1ccc(-c2cc3c(nn2)Nc2ccccc2S3)cc1,8,86*,1,-4
CCCn1c(-c2ccccc2)n[nH]c1=S,15,9,0,-2
Nc1nc2ccccc2n1C(=O)c1ccccc1,2,52*,0,-8
CCCNC(=O)c1c(O)c2cccc3c2n(c1=O)CC3,9,-27,0,0
CCCNC(=O)N1C2=NC(C(=O)OC)=C(C(=O)OC)[C@@H]3N(C)c4ccc(OC)cc4[C@]23C[C@H]1C(=O)OC,4,x,0,2
O=C1N=C(N2CCOCC2)S/C1=C\c1ccc(O)cc1,11,39*,0,4
O=C(NCCc1c[nH]c2ccccc12)C1(c2cc(-c3ccccc3)on2)CC1,3,-4,0,0
COc1ccc(/C=N/Nc2ccc(C(=O)O)cc2)cc1Br,9,45*,0,-9
CN1CCCN(c2nccnc2-c2ccccc2CO)CC1,15,4,0,0
Cc1ccc(NS(=O)(=O)c2cc(C(=O)O)cc(C)c2C)cc1,-11,6,0,-1
Cc1ccc(C(=O)O)cc1S(=O)(=O)N1CCN(C=O)CC1,14,5,0,1
Cc1ccc(-n2nc(C)c(NC(=O)CCl)c2C)cc1C,-7,45*,0,2
CCCC1=C(C(=O)OCC)C(c2cccc([N+](=O)[O-])c2)n2ncnc2N1 (stereo not given),11,33*,0,-1
O=S(=O)(NN=C1CCCCC1)c1ccccc1,-5,-5,0,-2
COc1ccc(CNC(=O)c2sc3nc(-c4cccs4)ccc3c2N)cc1,1,4,1,0
CC1(C)CC(=O)C2=C(C1)N(c1cc(Cl)cc(Cl)c1)C1=C(C(=O)CC(C)(C)C1)C2c1ccc(F)cc1,21,2,0,-2
CCOc1cc2sc(N3CCC(C(=O)O)CC3)nc2cc1Br,1,47*,0,2
COC(=O)c1ccccc1NC(=O)Cn1c(SCc2ccccc2)nc2ccccc21,-7,-10,0,1
CC(=O)c1cn(CCOc2ccccc2)c2ccccc12,-12,5,0,5
c1c2c(cc3sc(N4CCCC4)nc13)OCCO2,-1,72*,0,-8
Cc1ccc(Nc2ncnc3sc(C)cc23)cc1,1,-73,0,1
CCOCCOC(=O)C1=C(C)NC2=C(C(=O)CC(c3cccs3)C2)C1c1ccc(OC)cc1 (stereo not given),3,7,0,0
CCCc1ccc(-c2ccc(OC(=O)c3ccccc3Cl)cc2)nc1,-2,70*,0,-2
COc1ccc(-c2nc(NCCc3ccc(O)cc3)c3[nH]cnc3n2)cc1,2,59*,0,1
CN(C)c1ccc(/C=C/c2ccc3ccccc3n2)cc1,-35,93*,1,-10
SMILES,MITF primary,TEAD-YAP inh,FBW7 activator,GPR151 ag
c1cc2c(cc1CN1CCN(c3nc(Nc4ccc(N5CCOCC5)cc4)c4ncn(C5CCCCC5)c4n3)CC1)OCO2,19,-1,0,2
Nc1ccc(Nc2nc(-c3ccc(O)c(O)c3)cs2)cc1,98*,-5,0,1
COc1ccccc1NC(=O)c1ccc(OC(=S)N(C)C)cc1,20,-20,2.3*,-1
Cc1cccc2nc(NC(=O)c3ccc(Oc4ccccc4)cc3)sc12,-14,52*,0,1
O=C(CSc1ccccc1)Nc1nnc(CCC(=O)c2ccccc2)s1,6,6,0,-1
CCOc1cccc2cc(C(=O)NC(C)=O)c(=Nc3ccccc3)oc12,17,-2,0,-1
O=[N+]([O-])c1cccc(CN2CCN(Cc3cc(Br)ccc3O)CC2)c1,65*,9,0,0
c1cnc2ccc(Nc3nc4ncnc(Nc5ccc(N6CCOCC6)cc5)c4[nH]3)cc2c1,5,36*,3.9*,-2
COc1ccc(N/N=C(\C#N)C(=N)SCc2ccccc2)cc1,3,33*,0,1
CCc1ccc(OCCn2ccnc2)cc1,31,-2,0,0
O=C(CN1C(=O)/C(=c2/sc3nc4ccccc4n3c2=O)c2ccccc21)Nc1ccc(F)cc1,4,5,0,2
COc1cccc2cc(-c3nc4ccccc4s3)c(=O)oc12,5,72*,0,-2
COc1ccccc1CC(=O)Nc1ccc(C)cc1C,-13,-2,0,-2
COc1ccc(/C=C/c2ccc3ccccc3[n+]2[O-])cc1,3,72*,0,-3
COc1ccc(-c2nc(Nc3ccc(NC(C)=O)cc3)c3ncn(C(C)C)c3n2)cn1,3,35*,0,4
Cc1ccc(C(=O)Nc2cc3ccccc3oc2=O)cc1C,-3,62*,0,-2
CN(Cc1ccccc1)S(=O)(=O)c1cc(C(=O)Nc2ccc(Br)cc2)ccc1F,-2,41*,0,1
CCCCN1/C(=C/c2ccc3ccccc3[n+]2CC)Sc2ccccc21,5,92*,-1,4
Cc1ccc(-n2c(SCc3cc(=O)n4ccccc4n3)nc3c(sc(=S)n3-c3cc(C)ccc3F)c2=O)cc1,5,7,0,0
Cc1ccc2oc(-c3cccc(N)c3C)nc2c1,-3,43*,0,-10
O=C(Cc1c(F)cccc1Cl)Nc1cc(C(=O)NCCC2=CCCCC2)ccc1N1CC2CC(C1)c1cccc(=O)n1C2 (stereo not given),12,-8,0,1
CSc1nc(NNC(C)=O)c2c3c(sc2n1)COC(C)(C)C3,-17,1,0,2
CCCNc1nc(Nc2cc(OC)c(OC)c(OC)c2)nc2c1ncn2-c1ccsc1,-6,23,0,0
O=C(O)C1Nc2c(I)cccc2C2C=CCC12 (stereo not given),83*,7,-1,0
COc1cccc(C(=O)Nc2ccc(CC(=O)O)cc2)c1,-3,60*,0,-1
SMILES,MITF primary,TEAD-YAP inh,FBW7 activator,GPR151 ag
CC(=O)Nc1ccc(Nc2nc(N3CCCC3CO)nc3c2ncn3-c2ccsc2)cc1 (stereo not given),16,15,0,-1
O=C1N=C(N2CCOCC2)S/C1=C\c1ccc(F)cc1,10,-25,0,-1
Cc1ccc(/C=C/C(=O)c2ccc(O)cc2)cc1,-1,47*,0,-2
Cc1cnc(Nc2ccc(-n3ccnc3)cc2)nc1Nc1ccc(N2CCOCC2)cc1,5,51*,0,-1
CCOc1ccccc1N1CCN(c2nnnn2-c2ccccc2)CC1,17,42*,0,0
CCOC(=O)c1c(C)[nH]c(C)c1C(=O)COC(=O)c1ccc2[nH]c(C)c(C)c2c1,-6,66*,0,-1
COc1ccc(CCNc2nc(Nc3cccnc3)nc3c2ncn3-c2ccccc2)cc1,13,37*,0,-1
